Assay results as given in PubChem BioAssay (NCATS).
Several values for one entry are separate records, joined by “and”; a condition that tells them apart may be missing. Equal entries are not always repeated. Inconclusive results are not listed. Activity calls are given as the source filed them. Unless noted, calls follow the shape of the dose curve; as a rule, active = well fitted curve in the direction sought with a large enough effect; inconclusive = small, poorly fitted or top-dose-only effect, or another doubt; inactive = no such curve, though single readings can be large; an effect the other way counts as inactive or inconclusive.

Legend:
[1] = Cell Viability - HUV-EC-C (AID 542); also: % is scaled to controls: 0 for no effect and ±100 for the full control effect; nearly all actives have a fitted effect of over 35% in size
Outline: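 HUV-EC-C human vascular endothelial cells, 1000/well, exposed to compound for 40 hr at 37 °C in complete medium. Intracellular ATP was read by CellTiter-Glo luminescence. AC50 came from Hill-equation fits of concentration-response data.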

[2] = Cell Viability - H-4-II-E (AID 543); also: nearly all actives have a fitted effect of over 35% in size; also: potency is read from the fitted curve at half-maximal effect
Outline: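 Rat hepatoma H-4-II-E cells, 1500 per well, treated 40 h at 37 °C in complete medium. Cellular ATP read by CellTiter-Glo luminescence; AC50 from Hill fits of concentration-response.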

[3] = Cell Viability - Mesenchymal (AID 546);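 also: cells exposed to compound for 40 hours before reading; 0% = DMSO only and -100% = 100 µM tamoxifen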
Outline: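 AC50 values reflect the drop in intracellular ATP in a human kidney mesenchymal line derived from normal glomeruli. Treatment lasts 40 hr at 37 °C in complete medium, and the signal comes from CellTiter-Glo luminescence.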

[4] = Cellular Toxicity (caspase-3) BJ (AID 658);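 also: 0% = DMSO basal and 100% = 10 µM staurosporine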
Outline: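 Readout: Caspase-Glo 3/7 luminescence increase in BJ cells after 16 hr treatment at 37 °C. Staurosporine and tamoxifen served as positive controls; AC50 values came from Hill modelling of data normalized to DMSO and 10 uM staurosporine.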

[5] = Cellular Toxicity (caspase-3) SK-N-SH (AID 661);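 also: 0% = DMSO basal and 100% = 10 µM staurosporine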
Outline: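 Human SK-N-SH neuroblastoma cells, 1500/well, were exposed to compounds for 16 hours at 37 °C. Caspase-Glo 3/7 luminescence was normalized to DMSO (basal) and 10 uM staurosporine (100%), and AC50 came from a Hill fit.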

[6] = Cellular Toxicity (caspase-3) H-4-II-E (AID 663); settings: Potency: caspase-3 activation;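 also: cells exposed to compound for 16 hr before readout; 0% = DMSO basal and 100% = 100 µM tamoxifen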
Outline: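 Apoptosis induction is scored as increased luminescence from caspase 3/7 substrate cleavage in rat hepatoma H-4-II-E cells exposed to compound for 16 hr. Activity is scaled between DMSO and 100 uM tamoxifen.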

[7] = Cellular Toxicity (caspase-3) NIH 3T3 (AID 666);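 also: caspase signal read after 16 h compound exposure; 0% = DMSO basal and 100% = 100 µM tamoxifen stimulation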
Outline: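 Mouse NIH 3T3 fibroblasts (1000/well) treated 16 h at 37 C; caspase-3/7 activity measured by Caspase-Glo 3/7 luminescence after 20 min. Normalized to DMSO and 100 uM tamoxifen; AC50 from Hill fits.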

[8] = Cellular Toxicity (caspase-3) Renal Proximal Tubule (AID 667);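 also: cells exposed to compound for 16 hours at 37 °C before detection; 0% = DMSO basal and 100% = 10 µM staurosporine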
Outline: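 Primary rat proximal tubule cells, 1000/well, 5 h plating at 37 °C, then compound 16 h at 37 °C. Caspase-Glo 3/7 reagent, 1 h RT, luminescence. Normalized to DMSO (basal) and 10 uM staurosporine (100%); Hill-fit AC50.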

[9] = Cell Viability - LYMP2-019 (AID 973); also: nearly all actives have a fitted effect of over 55% in size; also: potency is read from the fitted curve at half-maximal effect
Outline: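 Human lymphoblastoid LYMP2-019 cells (2500/well) preincubated 5 h at 37 C, then treated 24 h at 37 C in complete medium. Viability by CellTiter-Glo ATP luminescence after 30 min at room temperature; AC50 from Hill fits.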

[10] = Cell Viability - LYMP2-023 (AID 975); also: nearly all actives have a fitted effect of over 55% in size; also: potency is read from the fitted curve at half-maximal effect
Outline: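 LYMP2-023 human lymphoblastoid cells, 2500/well, preincubated 5 hr at 37 C, then compound-treated 24 hr at 37 C in complete medium. CellTiter-Glo luminescence (ATP) after 30 min at room temperature; AC50 from Hill-equation fits; tetraoctylammonium bromide positive control.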

[11] = Cell Viability - LYMP2-006 (AID 978); also: nearly all actives have a fitted effect of over 60% in size; also: potency is read from the fitted curve at half-maximal effect
Outline: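 Human lymphoblastoid cells, 2500 per well, were preincubated 5 hr at 37 C, then exposed to compounds for 24 hr at 37 C in complete medium. Viability was read as intracellular ATP by CellTiter-Glo luminescence; AC50 from Hill-equation fits of qHTS concentration-response data.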

[12] = Cell Viability - LYMP2-007 (AID 979);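 also: cells exposed to compound for 24 h before reading; nearly all actives have a fitted effect of over 60% in size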; also: potency is read from the fitted curve at half-maximal effect
Outline: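 Human lymphoblastoid LYMP2-007 cells (2500/well) preincubated 5 h at 37 C, then treated 24 h at 37 C in complete medium. Viability by CellTiter-Glo ATP luminescence after 30 min at room temperature; AC50 from Hill fits.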

[13] = Cell Viability - LYMP2-008 (AID 980); also: nearly all actives have a fitted effect of over 60% in size; also: potency is read from the fitted curve at half-maximal effect
Outline: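 LYMP2-008 lymphoblastoid cells (2500/well) plated 5 h, then treated 24 h at 37 C in complete medium. Viability read as intracellular ATP by CellTiter-Glo luminescence after 30 min at room temperature; AC50 from Hill fits.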

[14] = Cell Viability - LYMP2-014 (AID 983); also: nearly all actives have a fitted effect of over 50% in size; also: potency is read from the fitted curve at half-maximal effect
Outline: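 LYMP2-014 human lymphoblastoid cells, 2500/well, treated 24 h at 37 C in complete medium; viability by CellTiter-Glo ATP luminescence after 30 min at room temperature. AC50 from Hill fits of qHTS concentration-response; tetraoctylammonium bromide positive control.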

[15] = molecular target: Peroxisome proliferator-activated receptor gamma (Homo sapiens) (UniProt P37231); experiment: qHTS assay for small molecule agonists of peroxisome proliferator-activated receptor gamma signaling (AID 588536; active = well fitted curve in the direction sought with a large enough effect in the signal ratio, with a control signal flat, not every such curve was filed as active; the % refers to the signal ratio;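 also: 0% = DMSO basal wells and 100% = rosiglitazone at 2 µM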)
Outline: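 Ratiometric blue/green fluorescence (405 nm excitation; 460 and 530 nm emission) from CCF4-loaded HEK293 reporter cells serves as signal. Exposure to test compounds lasts 16 h at 37 C in medium containing 1% charcoal/dextran-treated serum.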

[16] = molecular target: Voltage-gated inwardly rectifying potassium channel KCNH2 (Homo sapiens) (UniProt Q12809); experiment: qHTS Assay for Small Molecule Inhibitors of the Human hERG Channel Activity (AID 588834);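 also: lower thallium flux fluorescence means stronger hERG block; nearly all actives have a fitted effect of over 50% in size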; also: potency is read from the fitted curve at half-maximal effect
Outline: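 U2OS cells transduced with hERG via BacMam (MOI ~100), plated 2000/well, loaded with FluxOR thallium dye, compound ~10 min, then stimulation buffer; fluorescence decrease read kinetically; AC50 from Hill fits.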

[17] = Cellular Toxicity (caspase-3) N2a (AID 665);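 also: compound exposure lasted 16 h at 37 °C before readout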
Outline: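 Mouse N2a neuroblastoma cells, 1500 per well, treated 16 h at 37 °C in complete medium; caspase-3/7 activity by Caspase-Glo luminescence after 1 h. Normalized to DMSO and 10 uM staurosporine; AC50 from Hill fits.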

[18] = Cell Viability - LYMP2-020 (AID 986);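 also: series mostly up to about 92 µM; plate controls were DMSO only for no effect and tetraoctylammonium bromide at 92 µM for full effect; nearly all actives have a fitted effect of over 55% in size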
Outline: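 Human lymphoblastoid LYMP2-020 cells (2500/well) preincubated 5 h at 37 C, then treated 24 h at 37 C. Viability measured as intracellular ATP by CellTiter-Glo luminescence after 30 min at room temperature; AC50 from Hill fits.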

[19] = qHTS assay for cell viability of HEK293 cells (AID 743288); settings: ATP luminescence (CellTiter-Glo), 18 h, hits give low values; also: % is scaled to controls: 0 for no effect and ±100 for the full control effect; nearly all actives have a fitted effect of over 50% in size
Outline: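 Parental HEK293 cells were seeded at 2,000 cells/well, rested at least 5 h at 37 C, then exposed to compounds in DMSO for 18 h at 37 C. Viability was read as ATP-dependent luciferase luminescence after 30 min at room temperature.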

[20] = molecular target: Nuclear receptor subfamily 1 group I member 2 (Rattus norvegicus) (UniProt Q9R1A7); experiment: qHTS assay for small molecule activators of the rat pregnane X receptor (rPXR) signaling pathway (AID 651751; call rule not given here; also: 0% is about no effect); settings: rPXR reporter cells, luciferase (One-Glo), 24 h
Chain of Nuclear receptor subfamily 1 group I member 2 (Rattus norvegicus) (Q9R1A7 whole entry, looked up): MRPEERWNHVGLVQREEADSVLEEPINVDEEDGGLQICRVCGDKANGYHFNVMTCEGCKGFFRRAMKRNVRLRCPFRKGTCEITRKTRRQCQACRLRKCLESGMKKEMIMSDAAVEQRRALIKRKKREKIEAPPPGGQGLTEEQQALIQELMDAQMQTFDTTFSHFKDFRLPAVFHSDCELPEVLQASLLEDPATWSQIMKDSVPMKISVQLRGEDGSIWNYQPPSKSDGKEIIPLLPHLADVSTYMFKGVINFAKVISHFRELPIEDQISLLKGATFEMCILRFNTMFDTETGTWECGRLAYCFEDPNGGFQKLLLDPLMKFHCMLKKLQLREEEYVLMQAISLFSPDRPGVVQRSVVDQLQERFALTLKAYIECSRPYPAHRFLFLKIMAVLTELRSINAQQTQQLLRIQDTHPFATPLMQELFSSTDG

Chain of Voltage-gated inwardly rectifying potassium channel KCNH2 (Homo sapiens) (Q12809 whole entry, looked up): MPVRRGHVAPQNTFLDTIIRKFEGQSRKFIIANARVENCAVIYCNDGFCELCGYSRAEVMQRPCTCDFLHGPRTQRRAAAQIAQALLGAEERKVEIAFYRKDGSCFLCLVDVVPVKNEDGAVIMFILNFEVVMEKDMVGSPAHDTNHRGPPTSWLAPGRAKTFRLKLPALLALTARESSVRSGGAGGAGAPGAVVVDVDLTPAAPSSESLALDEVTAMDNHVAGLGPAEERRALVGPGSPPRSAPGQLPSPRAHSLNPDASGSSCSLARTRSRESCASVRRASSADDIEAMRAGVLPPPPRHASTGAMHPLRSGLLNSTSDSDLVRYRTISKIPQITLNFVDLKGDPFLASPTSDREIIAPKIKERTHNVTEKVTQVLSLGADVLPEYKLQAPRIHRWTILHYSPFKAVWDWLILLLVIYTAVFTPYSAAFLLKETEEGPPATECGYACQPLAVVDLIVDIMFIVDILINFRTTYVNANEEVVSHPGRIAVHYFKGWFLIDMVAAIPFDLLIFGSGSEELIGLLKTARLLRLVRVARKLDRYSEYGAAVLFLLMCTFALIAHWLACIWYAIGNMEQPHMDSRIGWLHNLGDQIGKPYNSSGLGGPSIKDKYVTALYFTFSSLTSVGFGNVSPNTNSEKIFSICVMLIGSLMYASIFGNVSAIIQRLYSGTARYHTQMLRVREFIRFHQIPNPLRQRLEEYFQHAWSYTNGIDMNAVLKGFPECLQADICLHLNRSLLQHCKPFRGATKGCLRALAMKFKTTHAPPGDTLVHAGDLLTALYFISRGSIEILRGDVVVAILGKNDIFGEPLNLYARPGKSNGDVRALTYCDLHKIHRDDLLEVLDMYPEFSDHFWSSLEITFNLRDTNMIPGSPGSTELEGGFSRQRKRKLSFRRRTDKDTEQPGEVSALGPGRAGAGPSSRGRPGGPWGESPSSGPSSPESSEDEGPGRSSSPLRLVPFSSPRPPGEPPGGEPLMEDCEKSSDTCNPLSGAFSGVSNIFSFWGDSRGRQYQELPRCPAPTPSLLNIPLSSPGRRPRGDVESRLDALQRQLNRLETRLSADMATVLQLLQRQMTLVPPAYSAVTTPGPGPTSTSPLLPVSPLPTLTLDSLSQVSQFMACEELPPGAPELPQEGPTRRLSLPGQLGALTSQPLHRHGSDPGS
Chain of Peroxisome proliferator-activated receptor gamma (Homo sapiens) (P37231 whole entry, looked up): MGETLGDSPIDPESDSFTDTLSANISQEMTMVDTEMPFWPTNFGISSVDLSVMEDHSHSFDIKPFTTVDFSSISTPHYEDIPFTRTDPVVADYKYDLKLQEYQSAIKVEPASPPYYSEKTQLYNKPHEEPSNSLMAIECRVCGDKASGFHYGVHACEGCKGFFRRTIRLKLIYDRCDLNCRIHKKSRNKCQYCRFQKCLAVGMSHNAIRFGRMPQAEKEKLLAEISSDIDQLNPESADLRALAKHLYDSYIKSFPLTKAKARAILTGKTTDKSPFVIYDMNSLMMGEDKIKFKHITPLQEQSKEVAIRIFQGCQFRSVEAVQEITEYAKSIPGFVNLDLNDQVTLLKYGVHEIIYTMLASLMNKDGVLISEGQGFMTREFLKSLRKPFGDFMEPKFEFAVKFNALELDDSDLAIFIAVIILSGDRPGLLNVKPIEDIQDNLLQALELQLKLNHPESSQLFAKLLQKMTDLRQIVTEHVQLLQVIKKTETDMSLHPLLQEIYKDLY

CCN(N=O)C(N)=O
inactive: Potency [1] | Potency [2] | Potency [3] | outcome [4] | Potency [5] | Potency [6] | Potency [7] | outcome [8] | Potency [9] | Potency [10] | Potency [11] | Potency [12] | Potency [13] | Potency [14] | outcome [15] | Potency [16]

N#CCCCCC#N
inactive: Potency [2] | outcome [4] | Potency [5] | Potency [6] | outcome [17] | Potency [7] | outcome [8] | Potency [9] | Potency [10] | Potency [12] | Potency [13] | Potency [18] | outcome [15] | max response [19] -18.9% | max response [20] 9.56%

c1ccc(Nc2ccc(Nc3ccccc3)cc2)cc1
inactive: Potency [1] | Potency [3] | outcome [4] | Potency [5] | Potency [6] | Potency [7] | outcome [8] | Potency [9] | Potency [10] | Potency [11] | Potency [12] | Potency [13] | Potency [14] | Potency [18] | max response [19] -19.5%
active: Potency [2] 7.94 µM

CN1CSC(=S)N(C)C1
active: Potency [9] 31.6 µM | Potency [10] 39.8 µM | Potency [11] 39.8 µM | Potency [12] 31.6 µM | Potency [13] 39.8 µM | Potency [14] 15.8 µM
inactive: Potency [1] | Potency [3] | outcome [4] | Potency [6] | outcome [17] | outcome [8] | outcome [15] | Potency [16] | max response [19] -15.3% | max response [20] -10.5% and -8.21%

CN(C)C(=O)Nc1ccc(Cl)cc1
inactive: Potency [1] | Potency [2] | Potency [3] | outcome [4] | Potency [5] | Potency [6] | outcome [17] | Potency [7] | outcome [8] | Potency [9] | Potency [10] | Potency [11] | Potency [13] | Potency [14] | outcome [15] | max response [19] 10.7% and -3.59% | max response [20] 6.29% and 10.4%

C=CC#N
inactive: Potency [1] | Potency [2] | Potency [3] | outcome [4] | Potency [5] | Potency [6] | outcome [17] | Potency [7] | outcome [8] | Potency [9] | Potency [10] | Potency [11] | Potency [12] | Potency [13] | Potency [14] | Potency [18] | outcome [15] | Potency [16] | max response [19] -18.6% | max response [20] -2.96%

CC(C)C#N
inactive: Potency [1] | Potency [2] | Potency [3] | outcome [4] | Potency [5] | Potency [6] | outcome [17] | Potency [7] | outcome [8] | Potency [9] | Potency [12] | Potency [13] | Potency [14] | outcome [15] | Potency [16] | max response [19] 0.536% | max response [20] 3.94%

N#CC(Br)Br
inactive: Potency [1] | outcome [4] | outcome [17] | Potency [7] | outcome [8] | outcome [15] | Potency [16] | max response [19] -22.9% | max response [20] -7.42%
active: Potency [12] 39.8 µM

Cc1ccc(OP(=O)(Oc2ccc(C)cc2)Oc2ccc(C)cc2)cc1
active: Potency [16] 20 µM
inactive: Potency [1] | Potency [2] | Potency [3] | outcome [4] | Potency [5] | Potency [6] | outcome [17] | Potency [7] | outcome [8] | Potency [9] | Potency [10] | Potency [11] | Potency [12] | Potency [13] | Potency [14] | Potency [18] | max response [19] -12.3% and -24.8%

O=c1ccc(=O)[nH][nH]1
inactive: Potency [2] | Potency [3] | Potency [5] | Potency [6] | outcome [17] | Potency [7] | Potency [9] | Potency [11] | Potency [12] | Potency [13] | Potency [14] | Potency [18] | outcome [15] | Potency [16] | max response [20] 0.0495% and -4.15%

C/C=C/CC#N
inactive: Potency [1] | Potency [2] | Potency [3] | Potency [5] | Potency [6] | outcome [17] | outcome [8] | Potency [9] | Potency [10] | Potency [11] | Potency [13] | Potency [14] | Potency [18] | outcome [15] | Potency [16] | max response [19] -10.8% | max response [20] -0.823%

O=Cc1ccc2c(c1)OCO2
inactive: Potency [1] | Potency [2] | Potency [3] | Potency [5] | Potency [6] | outcome [17] | Potency [7] | outcome [8] | Potency [9] | Potency [10] | Potency [11] | Potency [12] | Potency [13] | Potency [14] | Potency [18] | outcome [15] | Potency [16] | max response [19] -0.123% | max response [20] 2.27%

CCCCC(CC)COC(=O)c1ccc(C(=O)OCC(CC)CCCC)c(C(=O)OCC(CC)CCCC)c1 (configuration not stated)
inactive: Potency [1] | Potency [2] | Potency [3] | Potency [5] | outcome [17] | Potency [7] | Potency [9] | Potency [10] | Potency [11] | Potency [12] | Potency [13] | Potency [14] | Potency [18] | outcome [15] | Potency [16] | max response [20] 0.711%

CC(C)OS(C)(=O)=O
inactive: Potency [1] | Potency [2] | Potency [3] | outcome [4] | outcome [8] | Potency [9] | Potency [10] | Potency [12] | Potency [13] | Potency [14] | Potency [18] | outcome [15] | Potency [16] | max response [19] -1.94% | max response [20] -0.369%

CCCCOC(C)=O
inactive: Potency [1] | Potency [2] | Potency [3] | outcome [4] | Potency [5] | Potency [6] | outcome [17] | Potency [7] | outcome [8] | Potency [9] | Potency [10] | Potency [11] | Potency [12] | Potency [13] | Potency [14] | Potency [18] | outcome [15] | Potency [16]

O=Cc1ccc(Cl)cc1Cl
inactive: Potency [1] | Potency [2] | Potency [5] | outcome [17] | Potency [7] | outcome [8] | Potency [9] | Potency [10] | Potency [11] | Potency [12] | Potency [13] | Potency [14] | Potency [18] | outcome [15] | Potency [16] | max response [19] -8.13% | max response [20] 2.77%
